About 79,000 compounds went through this panel and 15% of them were active in at least one assay; those are over-represented in the sample as a whole. A number with no mark means an inactive call. Calls of active or inactive are those of the source. Rule as the data show it: active = growth inhibition above about 70%; inactive = the rest.
Assay: NCI Yeast Anticancer Drug Screen. Data for the cln2 rad14 strain (AID 165);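 also: 0% = growth equal to vehicle treated cultures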
Details: S. cerevisiae cln2 rad14 strain, at 5.0 µM (retest, dose inferred, filed as 0.5), stronger effect = higher value
In short: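 Compounds are applied to the cln2 rad14 yeast strain, and growth is then compared with that of vehicle-treated cultures to give inhibition.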

| Compound | growth inhibition |
| --- | --- |
| NC(=O)NC(=O)N/N=C/c1ccc([N+](=O)[O-])o1 | -1% |
| O=[N+]([O-])/C=C\c1csc2ccccc12 | 81% (active) |
| O=[N+]([O-])c1ccc2c(c1)CCc1ccccc1-2 | -1% |
| CC1=C(C)CC2C(=O)C(C(O)CC(C)C)=CC(=O)C2C1 (stereo not given) | -13% |
| CCC(=O)OC1CCC(C2CCCCC2)CC1 (stereo not given) | 5% |
| Cc1cc(C2C(O)C(c3cc(C)on3)C2(C)O)no1 (stereo not given) | -2% |
| CC(C)C(Sc1nc(-c2ccccc2)c(-c2ccccc2)[nH]1)C(=O)NN (stereo not given) | 17% |
| C/C(=N\NC(=O)N/N=C(\C)c1ccccn1)c1ccccn1 | -21% |
| COC(=O)CCCCCCCCCCC(=O)O | -9% |
| CCCCCCCCCCCCNC(=O)C[n+]1cccc(C(N)=O)c1 | -6% |
| Nc1ccccc1N=Cc1ccccc1O | -18% |
| N#Cc1c(-c2ccc(Cl)cc2)c2c(n(C3OC(CO)C(O)C(O)C3O)c1=S)CCCC2 (stereo not given) | 3% |
| CC(C)(C)CC(C)(C)N[P+](NC(C)(C)CC(C)(C)C)(NC(C)(C)CC(C)(C)C)NC(C)(C)CC(C)(C)C | 84% (active) |
| CC(=O)OC1C(OC(C)=O)C2C(C)CC3OC(=O)C(C)C3CC2(C)C1OC(C)=O (stereo not given) | 34% |
| NNC(=O)c1ccc(N)cc1O | -2% |
| Nc1ccc2c(c1)C(=O)c1ccccc1-2 | 1% |
| Cc1cn(C(C#N)=C(C#N)C#N)c2ccccc12 | -2% |
| FC(F)(F)COP1(OCC(F)(F)F)=NP(OCC(F)(F)F)(OCC(F)(F)F)=NP(c2ccccc2)(c2ccccc2)=N1 | 2% |
| O=c1oc(-c2ccccc2Br)ns1 | 4% |
| CC(=O)N1C(C(=O)NNc2ccccc2)CSC1c1ccccc1 (stereo not given) | 42% |

| Compound | growth inhibition |
| --- | --- |
| O=[N+]([O-])/C=C/c1cc2c(ccc3ccccc32)[nH]1 | 37% |
| CN(C)CCCC1(c2ccccc2)SC(C)(C)c2ccc(Cl)cc21 (stereo not given) | 0% |
| O=c1[nH]c2ccccc2c2oc3ccccc3c12 | 18% |
| O=C(c1ccccc1)c1cn(/N=C\c2ccccc2)c(=O)nc1-c1ccccc1 | 11% |
| Cc1ccc(S(=O)(=O)OCCc2ccc(Cl)cc2)cc1 | -15% |
| COC(=O)CC1(O)c2cc(OC)c3cccc(OC)c3c2CCC1(C)C(=O)OC (stereo not given) | 80% (active) |
| CC(C)CC(NC(=O)SCc1ccccc1)C(=O)O (stereo not given) | 5% |
| COc1ccc(/C=C/c2ccnc3ccccc23)cc1 | 25% |
| N#CC1=C(N)OC(/C=C/c2ccccc2)=C(C#N)C1c1ccccc1 (stereo not given) | 33% |
| COc1ccc(C(=O)C(CN2CCOCC2)CN2CCOCC2)cc1 | 11% |
| N/N=C(/N)SCCCCCCCCCCS/C(N)=N/N | -10% |
| OC(CBr)C[n+]1cccc2cc(Cl)ccc21 (stereo not given) | -1% |
| O=C(O)C1C(C(=O)Nc2ccc3c(c2)Cc2ccccc2-3)C2(Cl)C(Cl)=C(Cl)C1(Cl)C2(Cl)Cl (stereo not given) | 31% |
| CSc1nc(COC(=O)NC(C)C)c(COC(=O)NC(C)C)n1-c1ccccc1 | 13% |
| CC(C)C[NH-].CC(C)C[NH-].[Cl][Pt+2]([Cl])([Cl])[Cl] | 53% |
| c1ccc(N=c2sc3ccccc3sc2=Nc2ccccc2)cc1 | 96% (active) |
| [Cl-].[La+3].[O-]/N=C(\c1ccccc1)c1ccccn1.[O-]/N=C(\c1ccccc1)c1ccccn1.[O-]/N=C(\c1ccccc1)c1ccccn1 | 21% |
| Clc1ccc(SSN2CCCCC2)cc1 | 6% |
| CCC(O)C(O)(c1ccccc1)c1nc2ccccc2s1 (stereo not given) | 7% |
| ONC(=Nc1cccc2ccccc12)C(=Nc1cccc2ccccc12)NO | -16% |

Source: PubChem BioAssay (NCI)
